Measured values as given in PubChem BioAssay (NCATS).
“And” between values parts separate entries of the source, which are not always exact repeats. Equal values may be shown once. Records with an inconclusive call do not appear. The source made the active and inactive calls. Calls come from the whole dose curve; as a rule, active = well fitted curve in the direction sought with a large enough effect; inconclusive = small, poorly fitted or top-dose-only effect, or another doubt; inactive = no such curve, though single readings can be large; an effect the other way counts as inactive or inconclusive.

Columns and labels:
[1] = molecular target: Cellular tumor antigen p53 (Homo sapiens) (UniProt P04637); test: Primary qHTS for small molecule compounds that upregulate eGFP-tagged delta133p53alpha (in N-terminal) cells. (AID 2060322); conditions: NCI-H358 eGFP-delta133p53alpha fluorescence, 24 h; activation: active compounds read high; note: nearly all actives have a fitted effect of over 75% in size; note: potency is the fitted concentration of half-maximal effect;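 for activation: series mostly up to about 56 µM; 0% = DMSO vehicle and 100% = reference activator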
Cellular tumor antigen p53 (Homo sapiens), sequence (P04637 whole entry, looked up): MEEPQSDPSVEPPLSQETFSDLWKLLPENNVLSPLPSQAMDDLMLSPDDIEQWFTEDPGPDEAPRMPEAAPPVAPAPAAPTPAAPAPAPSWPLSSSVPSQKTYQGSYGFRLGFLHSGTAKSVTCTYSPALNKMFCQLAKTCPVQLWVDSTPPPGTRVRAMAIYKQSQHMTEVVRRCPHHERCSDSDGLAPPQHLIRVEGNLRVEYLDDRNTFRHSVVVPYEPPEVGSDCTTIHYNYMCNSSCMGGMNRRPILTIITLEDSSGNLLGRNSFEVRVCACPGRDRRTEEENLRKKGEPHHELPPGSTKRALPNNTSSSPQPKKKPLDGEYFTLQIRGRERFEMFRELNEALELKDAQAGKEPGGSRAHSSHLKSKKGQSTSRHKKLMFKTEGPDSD
Method in brief: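 NCI-H358 cells pre-induced 24 h with 10 ng/ml doxycycline to express N-terminal eGFP-delta133p53alpha, then dosed 24 h at 37C without doxycycline; fixed, Hoechst-stained, GFP intensity by laser scanning cytometry, normalized to DMSO (0%) and 57.5 uM 5-azacytidine (100%).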

[2] = BET inhibitor-based combinations targeting novel dependencies in MECOM-rearranged (r) AML: SET-2 cell line (AID 2202231); conditions: SET-2 AML cells viability, CellTiter-Glo luminescence, 48 h; viability: active compounds read low, series mostly up to about 46 µM;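 note: plate controls were DMSO treated cells for no effect and wells without cells for full effect; nearly all actives have a fitted effect of over 35% in size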
Method in brief: (§1)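 Viability of cells (500 per well) is scored by luminescent CellTiter-Glo at 48 hr post-dosing. Eleven-point titrations are normalized to DMSO and empty controls and reduced to AUC values.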

[3] = BET inhibitor-based combinations targeting novel dependencies in MECOM-rearranged (r) AML: MV-4-11 cell line (AID 2202233); note: nearly all actives have a fitted effect of over 45% in size; note: potency is the fitted concentration of half-maximal effect
Method in brief: (§2)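 Using pin-tool transfer, drugs were added in 11 doses to cells (500/well), incubated 48 hr, and assessed with CellTiter-Glo. Z-AUC is a mean-centring transformation applied separately to each screened line.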

[4] = BET inhibitor-based combinations targeting novel dependencies in MECOM-rearranged (r) AML: HNT-34 cell line (AID 2202234); note: nearly all actives have a fitted effect of over 35% in size; note: potency is the fitted concentration of half-maximal effect;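 for viability (% of control): plate controls were vehicle wells for no effect and cell-free wells for full effect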
Method in brief: as §2

[5] = BET inhibitor-based combinations targeting novel dependencies in MECOM-rearranged (r) AML: UCSD-AML1 cell line (AID 2202235); note: nearly all actives have a fitted effect of over 40% in size; note: potency is the fitted concentration of half-maximal effect;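 for viability (% of control): series mostly up to about 46 µM; plate controls were DMSO vehicle wells for no effect and blank wells for full effect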
Method in brief: as §2

[6] = BET inhibitor-based combinations targeting novel dependencies in MECOM-rearranged (r) AML: AML-194 cell line (AID 2202237; note: nearly all actives have a fitted effect of over 40% in size; note: potency is the fitted concentration of half-maximal effect;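 for viability (% of control): plate controls were vehicle wells for no effect and wells without cells for full effect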)
Method in brief: as §1

[7] = BET inhibitor-based combinations targeting novel dependencies in MECOM-rearranged (r) AML: AML-191 cell line (AID 2202236; note: nearly all actives have a fitted effect of over 35% in size; note: potency is the fitted concentration of half-maximal effect;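 for viability (% of control): plate controls were vehicle wells for no effect and wells without cells for full effect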)
Method in brief: as §1

[8] = BET inhibitor-based combinations targeting novel dependencies in MECOM-rearranged (r) AML: OCI-AML3 cell line (AID 2202232); conditions: Potency: OCI-AML3 viability; note: nearly all actives have a fitted effect of over 35% in size; note: potency is the fitted concentration of half-maximal effect;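 for viability (% of control): series mostly up to about 46 µM; plate controls were DMSO vehicle wells for no effect and wells without cells for full effect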
Method in brief: as §1

Cn1cc(C2=C(c3c4n(c5ccccc35)CCC(CN)C4)C(=O)NC2=O)c2ccccc21 (centres undefined)
inactive: viability [2] 103% | viability (% of control) [5] 97.4% [at 8.46 µM] | viability (% of control) [6] 98.9% [at 8.46 µM]
active: Potency [1] 27.3 µM | Potency [3] 4.81 µM | Potency [4] 5.39 µM

N[C@H](CSC(c1ccccc1)(c1ccccc1)c1ccccc1)C(=O)O
inactive: activation [1] -3.21% | viability [2] 109% | Potency [3] | Potency [5] | Potency [6]

Cc1[nH]c(=O)c(C#N)cc1-c1ccc2nccn2c1
inactive: activation [1] -19.2% and 47.5% and 13.7% | viability [2] 118% | Potency [3] | Potency [4] | Potency [5] | Potency [7] | Potency [6]

Nc1[nH]c(=O)ncc1F
inactive: activation [1] 10.9% and -17.3% | viability [2] 119% | Potency [3] | Potency [4] | Potency [7] | Potency [6]

C=Cc1c(C)c2cc3nc(cc4[nH]c(cc5nc(cc1[nH]2)C(C)=C5CCC(=O)O)c(CCC(=O)OC)c4C)[C@@]1(C)C3=CC=C(C(=O)OC)[C@H]1C(=O)OC
active: Potency [3] 26.3 µM | Potency [4] 18.6 µM
inactive: activation [1] 9.63% | viability [2] 97.6% | Potency [5] | Potency [7] | Potency [6]

CC(N)C12CC3CC(CC(C3)C1)C2 (centres undefined)
inactive: activation [1] -14.2% and 12.7% | viability [2] 106% | Potency [3] | Potency [5] | Potency [7] | Potency [6]

CCn1c(-c2nonc2N)nc2c(C#CC(C)(C)O)ncc(OC[C@H]3CCCNC3)c21
active: Potency [3] 18.6 µM | Potency [4] 16.6 µM | Potency [6] 20.9 µM
inactive: activation [1] -17.2% | viability [2] 101%

CCCCCCCCCCCCc1ccc(S(=O)(=O)Nc2nncs2)cc1
inactive: activation [1] -6.63% | Potency [8] | Potency [3] | Potency [4] | Potency [7] | Potency [6]

O=C(O)[C@H](O)[C@@H](O)[C@H](O[C@@H]1O[C@H](CO)[C@H](O)[C@H](O)[C@H]1O)[C@H](O)CO
inactive: activation [1] -12.6% | Potency [8] | Potency [3] | Potency [4] | Potency [5] | Potency [6]

C[C@]12C=CC(=O)C=C1CC[C@@H]1[C@@H]2[C@@H](O)C[C@@]2(C)[C@H]1CC[C@]2(O)C(=O)CO
inactive: activation [1] -4.18% | Potency [8] | Potency [3] | Potency [4] | Potency [5]
active: Potency [7] 0.372 µM | Potency [6] 1.18 µM

CC(C)c1ccccc1Cc1cc(C(=O)Nc2ccc(S(=O)(=O)c3ccccc3C(C)(C)C)cc2)c(O)c(O)c1O
active: Potency [8] 4.68 µM | Potency [3] 10.5 µM | Potency [5] 10.5 µM | Potency [7] 9.34 µM | Potency [6] 10.5 µM
inactive: activation [1] -33%

CN1CCCN=C1/C=C/c1cccs1
inactive: activation [1] -2.82% | Potency [8] | Potency [3] | Potency [6]
active: Potency [5] 2.95 µM

N#CC1(c2ccc(NC(=O)c3cccnc3NCc3ccncc3)cc2)CCCC1
active: Potency [3] 14.8 µM
inactive: activation [1] -7.07% | Potency [8] | Potency [5] | Potency [7]

O=C(O)CCC1CCC(c2cc(F)ccc2F)(S(=O)(=O)c2ccc(Cl)cc2)CC1 (centres undefined)
inactive: activation [1] 33.4% | Potency [8] | Potency [3] | Potency [4] | Potency [5] | Potency [6]

Nc1nc2[nH]cc(CCc3ccc(C(=O)N[C@@H](CCC(=O)O)C(=O)O)cc3)c2c(=O)[nH]1
active: Potency [8] 0.662 µM | Potency [3] 0.372 µM | Potency [5] 1.05 µM | Potency [7] 0.525 µM
inactive: activation [1] -41.3% | Potency [4] | Potency [6]

CN[C@H]1CCc2cc(OC)c(OC)c(OC)c2-c2ccc(OC)c(=O)cc21
inactive: activation [1] 7.86%
active: Potency [8] 0.0934 µM | Potency [3] 0.105 µM | Potency [4] 0.0833 µM | Potency [5] 0.105 µM | Potency [7] 0.105 µM | Potency [6] 0.105 µM

CN(N=O)C(=O)N[C@@H]1[C@@H](O)[C@H](O)[C@@H](CO)O[C@@H]1O
inactive: activation [1] -14.1% | Potency [8] | Potency [3] | Potency [4] | Potency [5] | Potency [6]

NS(=O)(=O)c1ccc(NC2=CC(=O)c3ccccc3C2=O)cc1
active: Potency [8] 5.25 µM | Potency [3] 0.833 µM
inactive: activation [1] 4.73% | Potency [5] | Potency [6]

OC(c1cc(C(F)(F)F)nc2c(C(F)(F)F)cccc12)C1CCCCN1 (centres undefined)
active: Potency [8] 18.6 µM | Potency [3] 20.9 µM | Potency [4] 23.5 µM | Potency [7] 23.5 µM | Potency [6] 20.9 µM
inactive: activation [1] -0.154%
